The values below come from ChEMBL document CHEMBL1201862, “PubChem BioAssay data set” (2004).

Hit rate of the full screen: of about 270,000 compounds, about 5,800 (2.1%) were called active. Roughly 16% stayed inconclusive and do not appear here. The calls are words filed in the database; no cut-off is given here. This excerpt belongs to a sample that is enriched for actives.

The target in the assay is Microtubule-associated protein tau (Homo sapiens) (UniProt P10636). Briefly: qHTS for Inhibitors of Tau Fibril Formation, Thioflavin T Binding. [Related pubchem assays: 596 ]. On the technique in general: qHTS replaces the single test concentration by a dilution series.
Sequence of Microtubule-associated protein tau (Homo sapiens) (P10636 whole entry): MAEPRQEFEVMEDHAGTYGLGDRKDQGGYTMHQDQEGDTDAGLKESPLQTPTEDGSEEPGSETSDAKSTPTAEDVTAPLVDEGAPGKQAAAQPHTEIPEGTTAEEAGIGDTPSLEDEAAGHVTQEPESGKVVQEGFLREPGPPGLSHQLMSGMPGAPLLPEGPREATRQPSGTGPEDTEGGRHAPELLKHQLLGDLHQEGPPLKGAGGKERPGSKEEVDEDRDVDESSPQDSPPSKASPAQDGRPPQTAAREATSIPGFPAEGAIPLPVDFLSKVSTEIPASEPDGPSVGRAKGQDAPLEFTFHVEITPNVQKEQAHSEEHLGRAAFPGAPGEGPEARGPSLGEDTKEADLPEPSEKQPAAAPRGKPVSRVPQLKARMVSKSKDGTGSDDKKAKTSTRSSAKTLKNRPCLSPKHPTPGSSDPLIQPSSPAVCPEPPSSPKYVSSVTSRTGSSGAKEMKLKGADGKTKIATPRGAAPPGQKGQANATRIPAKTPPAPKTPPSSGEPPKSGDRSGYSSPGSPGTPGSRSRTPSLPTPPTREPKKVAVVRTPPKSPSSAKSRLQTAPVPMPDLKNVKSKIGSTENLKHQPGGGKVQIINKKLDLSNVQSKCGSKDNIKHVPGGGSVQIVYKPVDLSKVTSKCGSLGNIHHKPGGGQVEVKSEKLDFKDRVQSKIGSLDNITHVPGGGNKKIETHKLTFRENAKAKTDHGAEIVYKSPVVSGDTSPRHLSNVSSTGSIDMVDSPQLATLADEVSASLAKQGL
`O=C(O)c1cc(/N=N/c2ccc(S(=O)(=O)Nc3ccccn3)cc2)ccc1O`: the Potency is 12.6 µM (active).
